Only a selection was taken, and hits are over-represented in it overall.
TDP-43 rescue: qHTS of TDP-43 Inhibitors: NCGC Sytravon Library Screen; yeast TDP-43 toxicity rescue, BacTiter-Glo growth, 24 h; Potency, µM (top dose mostly 46.1 µM), most hits filed as activators; 0.45% of 45,000 active; AID 1347073, 2019; active = well fitted activation curve with a large enough effect; note: nearly all actives have a fitted effect of over 55% in size
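TDP-43-expressing yeast, pregrown in raffinose, seeded at OD600 0.02 in galactose medium with compound for 24 hr at 30 deg C. Growth read by BacTiter-Glo luminescence, so rescue of toxicity appears as activation.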
A number is an active result; . = inactive.

SMILES	TDP-43 rescue
CC(=O)OC[C@H]1COc2ccc3ccccc3c2[C@H]1N(C)C(C)=O	.
NC(=S)N/N=C/c1cccc(/C=N/NC(N)=S)c1	.
COc1ccc(C(N)c2csc(Nc3ccc(C(=O)NCCCO)cn3)n2)cc1 (centres undefined)	.
COc1ccccc1CC(=O)Nc1nc(-c2ccc(F)c(F)c2)cs1	12.6µM
COC(=O)COc1cccc(NC(=O)c2cccc(C)c2)c1	.
Cc1cccc(Nc2nnc(SCC(=O)Nc3ccccc3[N+](=O)[O-])s2)c1C	17.8µM
CN1CCN(S(=O)(=O)c2ccc(NCc3ccc4c(c3)OCO4)nc2)CC1	.
CCCCN(CC)CCCNC(=O)C1CCN(c2nc3ccc(CC)cc3s2)CC1	.
O=C(O)c1cc2c(cn1)[nH]c1ccccc12	.
O=[N+]([O-])c1ccccc1S(=O)(=O)NCc1ccco1	.
O=C(Nc1cc(-c2nc3ccccc3o2)ccc1Cl)c1ccc(Br)o1	.
CCOC(=O)C(=O)N(C)c1c(CC)nc2c(OCc3ccc(OC(F)F)cc3)cccn12	.
O=C(NCc1ccccc1Cl)c1ccc2sc([C@H]3C[C@H](O)[C@@H](CO)O3)nc2c1	.
CCN1CCN(C(c2ccccc2)c2sc3nc(-c4ccco4)nn3c2O)CC1 (centres undefined)	.
CCc1nc2c(OCc3ccc(Cl)cc3)cccn2c1N(C=O)Cc1ccc(OC)cc1	.
Cc1cc([N+](=O)[O-])ccc1NCc1ccccc1[N+](=O)[O-]	.
Cc1ccc(OCCSc2nc3ccccc3n2CCC(=O)O)cc1C	.
COc1cc(CCC(=O)N2CCN(S(=O)(=O)c3ccc(C)cc3)CC2)cc(OC)c1OC	.
COc1cccc(C(N)c2nc(-c3cc(F)cc(F)c3)cs2)c1 (centres undefined)	.
COc1cc(Cl)cc(/C=C/c2ccc3ccccc3n2)c1OC(C)=O	12.6µM
O=C(Nc1cc(Cl)ccc1Cl)C1Cc2ccccc2O/C1=N\O (centres undefined)	11µM
CCOC(=O)C1CCN(C(=O)/C=C/c2cccs2)CC1	.
Cc1ccc([N+](=O)[O-])cc1NC(=S)NC(=O)c1cccs1	.
COc1ccc(OC)c(NC(=O)CSC2=NN3CCCC(=O)N=C3S2)c1	.
O=C(Nc1nc2ccc3ccccc3c2s1)c1ccc(N2CCCCC2)c([N+](=O)[O-])c1	.
SMILES	TDP-43 rescue
CCc1ccc(NC(=O)CCS(=O)(=O)c2ccc3c(c2)n(C)c(=O)c(=O)n3C)cc1	.
CC(=O)c1cccc(NC(=O)c2cccc3c(-c4cnn(C)c4)coc23)c1	.
Cn1c(SCC(=O)Nc2cccnc2Cl)nnc1-c1ccco1	.
COc1cc(CNCc2ccco2)cc(OC)c1O	.
COc1ccc([N+](=O)[O-])cc1N(CC1CO1)S(=O)(=O)c1ccc(C)cc1 (centres undefined)	.
O=C(NC(=S)Nc1ccccc1OC(F)F)c1ccc2c(c1)OCO2	.
Cc1ccc(-c2nnc3c4ccccc4c(C)nn23)cc1NC(=O)c1ccccc1	.
CCOC(=O)c1cc(OC)c2cccc(CN3CCC(C)(C(=O)NCCOC)C3)c2c1 (centres undefined)	.
COCCCNC(=S)N(CCO)Cc1cc2cc3c(cc2[nH]c1=O)OCO3	.
CCNC(=S)Nc1ccc(Cl)cc1	.
COc1ccccc1NC(=O)CCN1CCCCC1	.
CCN(CC)C(=O)c1ccc2nc([C@@H]3O[C@H](CO)[C@H](O)[C@H](O)[C@H]3O)[nH]c2c1	.
S=C(NCc1ccc(Cl)cc1)Nc1ccccc1	12.6µM
COCc1cc(C)nc2sc(C(=O)Nc3ccccc3O)c(N)c12	.
Cc1cc(NCc2ccccn2)n2ncc(-c3ccccc3)c2n1	8.91µM
CC(=O)N1c2ccc3ccccc3c2C(C)CC12CCCCC2 (centres undefined)	14µM
O=C(Oc1ccnc2cc(Cl)ccc12)N1CCCCCC1	3.16µM
CCOC(=O)c1c(CC(C)C)csc1NC=O	16µM
CCOC(=O)c1c(N)sc(N)c1C(=O)OCC	.
Cc1csc(NC(=O)c2ccc(COc3ccccc3)o2)n1	18µM
CC1CCCCC1NC(=S)NC(=O)c1ccccc1Br (centres undefined)	.
COc1ccc(CNC(=O)CN(c2cccc([N+](=O)[O-])c2)S(C)(=O)=O)cc1	.
[O-][n+]1cccc2c(Br)cc(Br)c(O)c21	7.9µM
COc1cccc(C(O)c2nc(-c3ccncc3)cs2)c1 (centres undefined)	.
O=c1c2sccc2n(Cc2cc(=O)n3ccccc3n2)c(=O)n1-c1cc(F)ccc1F	.
SMILES	TDP-43 rescue
CC(=O)Nc1ccc(NC(=O)c2c(C)nn(Cc3ccccc3Cl)c2C)cc1	.
CCc1ccccc1NC(=O)N1CCCn2nc(C)cc21	.
O=C1Nc2ccccc2Oc2cc(Oc3ccccc3)ccc21	.
O=C(COC(=O)CCSc1ccc(Cl)cc1)Nc1ccc(F)cc1	11µM
CCn1c(-c2cc(-c3ccc(C)cc3)nc3ccccc23)n[nH]c1=S	.
Cc1ccc(C(=O)N/N=C2\CC3CC=CC23)c(C)c1 (centres undefined)	.
COc1ccccc1N1CCN(C(=O)CN(C)S(=O)(=O)c2ccc3c(c2)c(=O)n(C)c(=O)n3C)CC1	.

Source: PubChem BioAssay
